Among the data in PubChem BioAssay are growth inhibition and inhibition values, retold here.

Structures are written as SMILES. Unmarked numbers belong to inactive results. Calls of active or inactive are those of the source.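 The calls were made as follows, unless noted: active = inhibition above 50%; inactive = the rest.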

One test is described as follows: antimalarial activity against Dd2 strain (AID 2302;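 active = growth inhibition above 50% at the single 2 µM test dose, taken to imply half-maximal potency below 2 µM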;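 also: 0% = DMSO untreated growth and 100% = chloroquine plus artemisinin killed control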). The note with it: P. falciparum Dd2 in RBCs, LDH growth readout, 72 h; at 2 µM; hits give high values.
`C=CCc1cccc(CN2CCC(c3cc(=O)[nH]c(-c4ccccn4)n3)CC2)c1O`: the growth inhibition is 75% (active). For `O=C(NCc1cccc(Cl)c1)c1ccc(CNC2CCN(Cc3ccccc3)CC2)cc1`, the growth inhibition was 50% (active). For `CS(=O)(=O)N(c1ccc(F)cc1)c1cc(C(=O)N[C@@H](Cc2ccccc2)[C@H](O)CNCc2cccc(C(F)(F)F)c2)cc(N2CCCC2=O)c1`, the growth inhibition was 65% (active). The same measure, in the same setting: the result for `Cc1ccc(S(=O)(=O)c2nc(S(=O)(=O)c3ccccc3)sc2NCC2CCCO2)cc1` (centres undefined) reads 17%.

The nature of another test: human hepatoma cell viability loss – ATP luminescence, cytotoxicity control for P. falciparum antimalarial project, primary screen (AID 2303).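 Also: 0% = DMSO wells and 100% = digitonin-killed cells.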 Particulars: HepG2 viability, 24-48 h, at 10 µM, hits give high values.
Consider `CC[C@@H]([C@@H](Cc1cc2ccccc2s1)C(=O)N[C@@H](CCCCNC(=O)OCc1ccccc1)C(=O)Nc1ccccn1)N(O)C=O`, for which the inhibition (in general, the change of the read-out against control, counted positive when it falls) is 36%. `CC(C)(C)c1ccc(C(=O)N2CCC3(CC2)C(=O)N(CC(=O)NCC2CCCO2)CN3c2ccccc2)cc1` (centres undefined): the inhibition was 8%.

Regarding `NC(=O)c1cccc(CNC(=O)NC[C@H]2CN(Cc3ccc(Cl)c(Cl)c3)CCO2)c1`, the inhibition was -3%.

Turning to `Cc1cc(Nc2cccc(Cl)c2)nc2ccc(NC(=O)c3ccc(=O)[nH]c3)cc12`, the inhibition was 12%.

For the molecule `COc1ccc(NC(=O)Nc2ccc(-c3cccc(-c4nc5c(C)cccc5[nH]4)c3)cc2)cc1`, the inhibition is 33%.

With `CN(C)CCN(Cc1ccccc1-c1ccc(CNCCc2ccccc2)cc1)C(=O)NC1CCCCC1`, the inhibition is 98% (active).

Turning to `CN1CCC(N(Cc2ccc(-c3ccc(C(F)(F)F)cc3)nc2)C(=O)Cn2c(CCc3cccc(F)c3F)cc(=O)c3ccccc32)CC1`, the inhibition is 60% (active).

Regarding `CC(c1cccc(S(=O)(=O)NCc2cccc(C(F)(F)F)c2)c1)N1CCC(N2CCCCC2)CC1` (centres undefined), the inhibition is 37%. On the same count and under the same terms, the result for `CCCn1c(Sc2ccc(C#N)c([N+](=O)[O-])c2)nnc1-c1ccc(OC)cc1` reads -6%; that for `CCOC(=O)C(C(C)=O)C(c1ccccc1)C(C(C)=O)C(=O)OCC` (centres undefined), 6%.

`FC(F)(F)c1ccc2nc(-c3cccc(-c4ccc(CNCCc5ccncc5)cc4)c3)[nH]c2c1`: the inhibition was 23%. The same measure, in the same setting: the result for `CC(C)c1nc(N2CCN(C(=S)NCc3ccccc3)CC2)c(C#N)c2c1COC(C)(C)C2` reads -7%. Same read-out and setting: the result for `O=C(NCCc1ccc(Cl)c(Cl)c1)[C@@H]1CCCN1C(=O)c1ccc(O)c(-c2ccc(Cl)c(Cl)c2)c1` reads -2%; that for `NCC1CCCN1Cc1cccc(-c2ccc(-c3nc4ccc(C(F)(F)F)cc4[nH]3)s2)c1` (centres undefined), 17%; that for `CN(CCCNc1ccc(C(=O)Nc2ccc(C(F)(F)F)cc2)cc1[N+](=O)[O-])Cc1ccccc1`, 25%. Turning to `Cc1ccc(-c2cc(C(=O)Nc3ccc(S(=O)(=O)N4CCCCC4C)cc3)[nH]n2)c(O)c1` (centres undefined), the inhibition was 37%. For the molecule `COc1ccccc1-c1cccc(Nc2c(Nc3ccc(Cl)cc3)c(=O)c2=O)c1`, the inhibition was 20%. In the case of `O=C(Nc1cccnc1)c1cc(-c2cc(Cl)ccc2O)n[nH]1`, the inhibition was 7%.

Consider `Cc1ccc(NC(=O)c2ccc(CN3CCCN(CC4CCCCC4)CC3)cc2)cc1C`, for which the inhibition was 38%. Regarding `Cc1cc(N2CCN(C(=O)OC(C)(C)C)CC2)ccc1N`, the inhibition is 11%.

Consider `O=C1CSc2ccc(CNC3CCN(CCc4c(F)cnc5ccc(F)cc45)CC3)nc2N1`, for which the inhibition is 13%. For `CCN(CC)CCOc1c(Cl)cc(Cl)cc1CNCCCNc1cc(=O)c2ccccc2[nH]1`, the inhibition is 11%.

Take `Cc1cc(NC(=O)NCCN2CCC(NS(=O)(=O)c3ccc(Br)cc3)C2)c2ccccc2n1` (centres undefined): the inhibition was 9%. On the same count and under the same terms, the value for `Cc1cc(N[C@@H](Cc2ccccc2)C(=O)Nc2ccccc2)nc(NCCc2cccnc2)n1` was 32%. On to `COc1ccc(C2CCN(CCCNC(=O)c3ccc(NC(=O)c4ccc(Cl)cc4)cc3)CC2)c(OC)c1`, for which the inhibition was 26%. Consider `COc1ccccc1CCNc1nc(C)cc(N[C@@H](Cc2ccccc2)C(=O)NCCCOC(C)C)n1`, for which the inhibition was 10%. For `Cc1ccccc1C(O)CNc1ccnc(Nc2cccc(C#N)c2)n1` (centres undefined), the inhibition was 22%. In the case of `COc1cc2nc(Nc3ccc(C)cc3)nc(Nc3ccc(C)cc3)c2cc1OC`, the inhibition was 99% (active). On the same count and under the same terms, the result for `CC(CCCCC(=O)Nc1ccc(CC(C)NCCc2cccc(Cl)c2)cc1)NCCc1cccc(Cl)c1` (centres undefined) reads 28%; that for `CCc1cn2c3c(cc(C(=O)N[C@@H](Cc4ccccc4)[C@H](O)CN[C@@H](C)CC)cc13)N(C)S(=O)(=O)CC2`, 2%. With `CCOc1ccc(NC(=O)c2ccc(CN3CCCN(Cc4cccc(O)c4)CC3)cc2)cc1`, the inhibition is 44%.

Regarding `Cc1cccc2[nH]c(-c3ccc(-c4ccc(CN5CCC(C(N)=O)CC5)cc4)s3)nc12`, the inhibition is 4%. For `CN(Cc1cc(C(F)(F)F)cc(C(F)(F)F)c1)C(=O)C(Cc1ccc(F)cc1)C1CCCNC1` (centres undefined), the inhibition is 10%. Take `Cc1cccc2[nH]c(-c3cccc(-c4cccc(NC(=O)c5ccncc5)c4)c3)nc12`: the inhibition is 22%.

As for `Oc1c(Cl)cc(-c2ccccc2)cc1CNC1CCCCC1`, the inhibition is 5%.

For the molecule `NC(N)=Nc1nc(-c2cccc(NC(=O)NCc3ccc(OC(F)(F)F)cc3)c2)cs1`, the inhibition is -3%. For `C=CCc1cccc(CN2CCC(c3cc(=O)[nH]c(-c4ccccn4)n3)CC2)c1O`, the inhibition was 46%. For the molecule `O=C(NCc1cccc(Cl)c1)c1ccc(CNC2CCN(Cc3ccccc3)CC2)cc1`, the inhibition is 13%. Still for that read-out and setting: the value for `CS(=O)(=O)N(c1ccc(F)cc1)c1cc(C(=O)N[C@@H](Cc2ccccc2)[C@H](O)CNCc2cccc(C(F)(F)F)c2)cc(N2CCCC2=O)c1` was -4%; that for `Cc1ccc(S(=O)(=O)c2nc(S(=O)(=O)c3ccccc3)sc2NCC2CCCO2)cc1` (centres undefined) was 4%.
